Laboratory results: PubChem BioAssay
“And” between values parts separate entries of the source, which are not always exact repeats. Equal entries are not always repeated. Records with an inconclusive call do not appear. The source made the active and inactive calls.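 The calls were made as follows, unless noted: active = normalized viability below 100% at a tested concentration; inactive = the rest.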

Experiments:
[1] = viability loss in pontine glioma line – cell-based, JHH-DIPG-1, MIPE4.0, CellTiter-Glo, qHTS, dose response (AID 1347062; cut-off not given, nearly all actives have AC50 up to about 27 µM;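 as to AC50: cells exposed to compound for two days before readout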); conditions: JHH-DIPG-1 viability, CellTiter-Glo ATP luminescence
[2] = viability loss in pontine glioma line – cell-based, SU-DIPG-IV, MIPE4.0, CellTiter-Glo, qHTS, dose response (AID 1347063; cut-off not given, nearly all actives have AC50 up to about 30 µM;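 also: compound exposure lasted 48 hours before the viability readout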); conditions: CellTiter-Glo ATP luminescence
[3] = viability loss in pontine glioma line – cell-based, SU-DIPG-XIII, MIPE5.0, CellTiter-Glo, qHTS, dose response (AID 1347064; cut-off not given, nearly all actives have AC50 up to about 23 µM;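 as to AC50: cells exposed to compound for 48 hours before the viability read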); conditions: CellTiter-Glo ATP luminescence
[4] = growth inhibition of DIPG cells – cell-based, MIPE4.0 library, CellTiter-Glo luminescence, qHTS (AID 1347066; cut-off not given, nearly all actives have AC50 up to about 30 µM;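 also: cells exposed to compound for 48 hours before readout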); conditions: SU-DIPG-VI viability, CellTiter-Glo ATP luminescence
[5] = JHH-DIPG-1 glioma cell viability, MIPE5.0 library, CellTiter-Glo luminescence, qHTS (AID 1347067; cut-off not given, nearly all actives have AC50 up to about 26 µM;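 also: cells exposed to compound for 48 hours before readout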); conditions: JHH-DIPG-1 glioma viability, CellTiter-Glo ATP luminescence
[6] = growth inhibition of DIPG cells – cell-based, MIPE5.0 library, qHTS (AID 1347068; cut-off not given, nearly all actives have IC50 up to about 30 µM;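 as to IC50: cells exposed to compound for 48 hours before viability readout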); conditions: SU-DIPG-XXV viability
[7] = viability loss with induced miR-34 in A549 – imaging, A549 dox-inducible miR-34, nuclei and caspase counts, primary screen (AID 1347080;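 active = compounds whose cell count with miR-34 switched on is under 0.7 times the count with it off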); conditions: A549 miR-34 inducible, Hoechst nuclei count, 48 h
[8] = MELAS cybrid and Rieske KO viability enhancers – cell-based, MELAS cybrids, Rieske KO mouse fibroblasts, CellTiter-Glo, primary screen (AID 1508586;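 active = mean z-score across replicates of 1.96 or higher in either the MELAS or the Rieske mutant cell line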;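 also: z relative to plate mean and SD of compound and empty wells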); conditions: low glucose
[9] = viability loss in pontine glioma line – cell-based, SU-DIPG-XXV, MIPE5.0, CellTiter-Glo, qHTS, dose response (AID 1347065; cut-off not given, nearly all actives have AC50 up to about 26 µM;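 also: cells exposed to compound for 48 hours before ATP readout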); conditions: CellTiter-Glo ATP luminescence
[10] = compounds altering HSF1 focus formation in cells – imaging, Selleck Cancer Library (AID 1347162; in the data active = plate-normalised HSF1 focus index below about 0.46); conditions: human cells, HSF1 nuclear foci imaging, at 10 µM; SSMD: measured here: HSF1 foci SSMD mean; cell count: measured here: cell number; plate-normalised HSF1 focus index: stronger effect = lower value
[11] = drug combination growth inhibition, ovarian cancer – cell-based, oncology-focused library, rucaparib conditional, profiling panel (AID 1508598); conditions: patient-derived ovarian cancer cells, CellTiter-Glo viability, 144 h, stronger effect = lower value
[12] = stronger effect = lower value, cell number ratio, induced over uninduced
[13] = measured here: relative caspase fold change +Dox/-Dox
[14] = measured here: total cells with miR-34 induction, stronger effect = lower value
[15] = measured here: total cells without miR-34 induction
[16] = MELAS cybrid survival, CellTiter-Glo 48 h, stronger effect = higher value
[17] = Rieske KO mouse fibroblast survival, CellTiter-Glo 72 h

## CCCNC(=O)Nc1ccc(Oc2ncnc3cc(OC)c(OC)cc23)cc1Cl
[1]
  outcome: inactive
[2]
  outcome: inactive
[3]
  AC50: 20.9 µM (active)
[4]
  outcome: inactive
[5]
  AC50: 26.3 µM (active)
[6]
  outcome: inactive
[7]; [12]
  fold change: 0.924 (inactive)
[7]; [13]
  fold change: 0.73
[7]; [14]
  cell count: 7400
[7]; [15]
  cell count: 8010
[8]; [16]
  z-score: 0.782 (inactive)
[8]; [17]
  z-score: 0.0458

## CCCCCCCc1ccc(CCc2cccc(O)c2C(=O)O)cc1
[1]
  outcome: inactive
[2]
  outcome: inactive
[9]
  outcome: inactive
[5]
  outcome: inactive
[6]
  outcome: inactive
[10]
  SSMD: 0.921
  cell count: 6030
  plate-normalised HSF1 focus index: 1.06 (inactive)

## Cc1ccccc1C(C(=O)NC1CCCC1)N(C(=O)Cn1cnc2ccccc21)c1cccc(F)c1 (configuration not stated)
[1]
  outcome: inactive
[2]
  outcome: inactive

## CNC1CCC(N(Cc2cccc(-c3ccncc3)c2)C(=O)c2sc3ccccc3c2Cl)CC1 (configuration not stated)
[1]
  AC50: 14.8 µM (active)
[2]
  AC50: 16.6 µM (active)
[9]
  AC50: 11.8 µM (active)
[4]
  AC50: 18.7 µM (active)
[5]
  AC50: 20.9 µM (active)
[6]
  IC50: 9.34 µM (active)

## CC(C)(N)c1ccc(-c2nc3ccccc3nc2-c2ccccc2)cc1
[1]
  AC50: 23.5 µM (active)
[2]
  AC50: 26.4 µM (active)
[9]
  AC50: 23.5 µM (active)

## Nc1nccc(Oc2ccc(NC(=O)c3c[nH]cc(-c4ccc(F)cc4)c3=O)cc2F)c1Cl
[1]
  AC50: 18.7 µM (active)
[2]
  AC50: 16.6 µM (active)
[3]
  AC50: 14.8 µM (active)
[4]
  AC50: 26.4 µM (active)
[6]
  IC50: 23.5 µM (active)
[7]; [12]
  fold change: 0.93 (inactive)
[7]; [13]
  fold change: 0.882
[7]; [14]
  cell count: 7750
[7]; [15]
  cell count: 8330
[10]
  SSMD: -0.396
  cell count: 7240
  plate-normalised HSF1 focus index: 0.991 (inactive)
[8]; [16]
  z-score: -0.165 (inactive)
[8]; [17]
  z-score: 0.168
[11]; at 0.000305 µM, OCI-C5x cells, with rucaparib 10 µM, 100% = cells with rucaparib alone
  viability: 110% (inactive)
[11]; at 0.000305 µM, OCI-C5x cells, without rucaparib
  viability: 130% (inactive)
[11]; at 0.000305 µM, OCI-P5x cells, with rucaparib 20 µM, 100% = cells with rucaparib alone
  viability: 100% (inactive)
[11]; at 0.000305 µM, OCI-P5x cells, without rucaparib
  viability: 117% (inactive)
[11]; at 0.00122 µM, OCI-C5x cells, with rucaparib 10 µM, 100% = cells with rucaparib alone
  viability: 108% (inactive)
[11]; at 0.00122 µM, OCI-C5x cells, without rucaparib
  viability: 127% (inactive)
[11]; at 0.00122 µM, OCI-P5x cells, with rucaparib 20 µM, 100% = cells with rucaparib alone
  viability: 101% (inactive)
[11]; at 0.00122 µM, OCI-P5x cells, without rucaparib
  viability: 114% (inactive)
[11]; at 0.00488 µM, OCI-C5x cells, with rucaparib 10 µM, 100% = cells with rucaparib alone
  viability: 118% (inactive)
[11]; at 0.00488 µM, OCI-C5x cells, without rucaparib
  viability: 134% (inactive)
[11]; at 0.00488 µM, OCI-P5x cells, with rucaparib 20 µM, 100% = cells with rucaparib alone
  viability: 106% (inactive)
[11]; at 0.00488 µM, OCI-P5x cells, without rucaparib
  viability: 111% (inactive)
[11]; at 0.0195 µM, OCI-C5x cells, with rucaparib 10 µM, 100% = cells with rucaparib alone
  viability: 117% (inactive)
[11]; at 0.0195 µM, OCI-C5x cells, without rucaparib
  viability: 140% (inactive)
[11]; at 0.0195 µM, OCI-P5x cells, with rucaparib 20 µM, 100% = cells with rucaparib alone
  viability: 98.3% (active)
[11]; at 0.0195 µM, OCI-P5x cells, without rucaparib
  viability: 107% (inactive)
[11]; at 0.0781 µM, OCI-C5x cells, with rucaparib 10 µM, 100% = cells with rucaparib alone
  viability: 104% (inactive)
[11]; at 0.0781 µM, OCI-C5x cells, without rucaparib
  viability: 122% (inactive)
[11]; at 0.0781 µM, OCI-P5x cells, with rucaparib 20 µM, 100% = cells with rucaparib alone
  viability: 106% (inactive)
[11]; at 0.0781 µM, OCI-P5x cells, without rucaparib
  viability: 98.3% (active)
[11]; at 0.313 µM, OCI-C5x cells, with rucaparib 10 µM, 100% = cells with rucaparib alone
  viability: 133% (inactive)
[11]; at 0.313 µM, OCI-C5x cells, without rucaparib
  viability: 122% (inactive)
[11]; at 0.313 µM, OCI-P5x cells, with rucaparib 20 µM, 100% = cells with rucaparib alone
  viability: 102% (inactive)
[11]; at 0.313 µM, OCI-P5x cells, without rucaparib
  viability: 99.4% (active)
[11]; at 1.25 µM, OCI-C5x cells, with rucaparib 10 µM, 100% = cells with rucaparib alone
  viability: 132% (inactive)
[11]; at 1.25 µM, OCI-C5x cells, without rucaparib
  viability: 123% (inactive)
[11]; at 1.25 µM, OCI-P5x cells, with rucaparib 20 µM, 100% = cells with rucaparib alone
  viability: 99.9% (active)
[11]; at 1.25 µM, OCI-P5x cells, without rucaparib
  viability: 101% (inactive)
[11]; at 5 µM, OCI-C5x cells, with rucaparib 10 µM, 100% = cells with rucaparib alone
  viability: 149% (inactive)
[11]; at 5 µM, OCI-C5x cells, without rucaparib
  viability: 139% (inactive)
[11]; at 5 µM, OCI-P5x cells, with rucaparib 20 µM, 100% = cells with rucaparib alone
  viability: 59% (active)
[11]; at 5 µM, OCI-P5x cells, without rucaparib
  viability: 89.1% (active)

## CCOC(=O)N1CCN(/[N+]([O-])=N/Oc2cc(O/N=[N+](\[O-])N3CCN(C(=O)OCC)CC3)c([N+](=O)[O-])cc2[N+](=O)[O-])CC1
[1]
  AC50: 9.35 µM (active)
[2]
  AC50: 23.5 µM (active)

## COc1cc2c(cc1Cc1cccc(Cl)c1F)c(=O)c(C(=O)O)cn2[C@H](CO)C(C)C
[1]
  outcome: inactive
[4]
  AC50: 20.9 µM (active)
[5]
  AC50: 26.3 µM (active)

## CC(C)(C)[C@H](NC(=O)c1ccc(N)c(Cl)c1)C(=O)N1CCC[C@H]1C(=O)N[C@H](C#N)CC(=O)O
[1]
  outcome: inactive
[2]
  outcome: inactive
[4]
  outcome: inactive

## C=CC(=O)Nc1cccc(Nc2nc(NC3CCC(N(C)C)CC3)nc3c2ncn3C(C)C)c1 (configuration not stated)
[1]
  AC50: 0.187 µM (active)
[2]
  AC50: 0.0235 µM (active)

## CC/C=C\C[C@H]1C(=O)CC[C@@H]1CC(=O)OC
[1]
  outcome: inactive
[2]
  outcome: inactive
[4]
  outcome: inactive

## COc1ccc2c(Oc3ccc(NC(=O)c4c(C)n(CC(C)(C)O)n(-c5ccccc5)c4=O)cc3F)ccnc2c1
[1]
  outcome: inactive
[3]
  outcome: inactive
[9]
  AC50: 20.9 µM (active)
[4]
  outcome: inactive
[5]
  AC50: 20.9 µM (active)
[6]
  outcome: inactive

## COc1ccc(-c2c(-c3ccc(O)cc3O)n[nH]c2C)cc1
[1]
  outcome: inactive
[3]
  outcome: inactive
[9]
  outcome: inactive
[4]
  outcome: inactive
[6]
  outcome: inactive
[7]; [12]
  fold change: 0.931 (inactive)
[7]; [13]
  fold change: 0.724
[7]; [14]
  cell count: 7090
[7]; [15]
  cell count: 7620
[8]; [16]
  z-score: 0.614 (inactive)
[8]; [17]
  z-score: -0.216

## CCNC(=O)Nc1ccc(Oc2ncnc(N)c2/C=N/OC)cc1Cl
[1]
  outcome: inactive
[4]
  outcome: inactive
[6]
  outcome: inactive

## COc1cc(Cl)cn2c(-c3cccc(NC4CNC4)n3)cnc12
[1]
  outcome: inactive
[4]
  outcome: inactive

## c1ccc(CNc2nc(N3CCOc4ccccc43)nc3c2CCCC3)cc1
[1]
  outcome: inactive
[3]
  AC50: 16.6 µM (active)

## CC(C)(C)NC(=O)Nc1cccc(Nc2ncc(F)c(NC(C)(C)CO)n2)c1
[1]
  outcome: inactive
[3]
  outcome: inactive
[9]
  AC50: 4.68 µM (active)
[4]
  outcome: inactive

## NS(=O)(=O)c1ccc(NC2=CC(=O)c3ccccc3C2=O)cc1
[1]
  outcome: inactive
[3]
  AC50: 5.9 µM (active)
[9]
  AC50: 11.8 µM (active)
[4]
  AC50: 5.9 µM (active)
[5]
  AC50: 20.9 µM (active)

## CC(=O)Nc1sc2c(c1-c1nc3ccccc3s1)CNC2
[1]
  AC50: 23.5 µM (active)
[2]
  AC50: 20.9 µM (active)
[4]
  outcome: inactive

## NC[C@@H]1O[C@H](O[C@H]2[C@@H](O)[C@H](O[C@@H]3[C@@H](O)[C@H](N)C[C@H](N)[C@H]3O[C@H]3O[C@H](CN)[C@@H](O)[C@H](O)[C@H]3N)O[C@@H]2CO)[C@H](N)[C@@H](O)[C@@H]1O
[1]
  outcome: inactive
[2]
  outcome: inactive
[4]
  outcome: inactive
[7]; [12]
  fold change: 0.891 (inactive) and 0.964 (inactive)
[7]; [13]
  fold change: 0.356 and 1.26
[7]; [14]
  cell count: 8260 and 10600
[7]; [15]
  cell count: 9270 and 11000
[8]; [16]
  z-score: -0.364 (inactive) and -0.26 (inactive)
[8]; [17]
  z-score: -0.155 and -1.25

## CNC1[C@@H](O)C(O[C@@H]2C(O)C(O[C@H]3O[C@H]([C@@H](C)NC)CC[C@H]3N)[C@@H](N)C[C@H]2N)OC[C@]1(C)O (some centres not stated)
[1]
  outcome: inactive
[2]
  outcome: inactive
[4]
  outcome: inactive

## CCc1nc(-c2cccc(C)c2)c(-c2ccnc(NC(=O)c3ccccc3)c2)s1
[1]
  outcome: inactive
[2]
  outcome: inactive
[7]; [12]
  fold change: 0.974 (inactive)
[7]; [13]
  fold change: 0.928
[7]; [14]
  cell count: 5690
[7]; [15]
  cell count: 5840
[8]; [16]
  z-score: 0.655 (inactive)
[8]; [17]
  z-score: 0.137

## Cc1ccc(-n2[nH]c(C)c(N=Nc3cccc(-c4cccc(C(=O)O)c4)c3O)c2=O)cc1C
[1]
  outcome: inactive
[3]
  outcome: inactive
[4]
  AC50: 10.5 µM (active)
[5]
  outcome: inactive
[6]
  outcome: inactive
[7]; [12]
  fold change: 0.913 (inactive)
[7]; [13]
  fold change: 1.1
[7]; [14]
  cell count: 6690
[7]; [15]
  cell count: 7330
[8]; [16]
  z-score: -0.18 (inactive)
[8]; [17]
  z-score: -0.0982
